# According to paper PMC7862700, “An all-to-all approach to the identification of sequence-specific readers for epigenetic DNA modifications on cytosine”:
# How the values were obtained:
# Experiment in all cases: DAPPL (digital affinity profiling via proximity ligation, sequencing); 10 mM Tris-HCl pH 7.5, 50 mM NaCl, 1 mM DTT, 4% glycerol, room temperature, 30 min; GST-TFs on glutathione beads, 16-mer random dsDNA library, 0.1% formaldehyde crosslink after washing; high values mean tight binding
# [1] = target: T1, FEV (Homo sapiens, UniProt Q99581 1-238); conditions: protein: recombinant; tags: N-terminal GST; dsDNA, one strand shown
# T1 sequence: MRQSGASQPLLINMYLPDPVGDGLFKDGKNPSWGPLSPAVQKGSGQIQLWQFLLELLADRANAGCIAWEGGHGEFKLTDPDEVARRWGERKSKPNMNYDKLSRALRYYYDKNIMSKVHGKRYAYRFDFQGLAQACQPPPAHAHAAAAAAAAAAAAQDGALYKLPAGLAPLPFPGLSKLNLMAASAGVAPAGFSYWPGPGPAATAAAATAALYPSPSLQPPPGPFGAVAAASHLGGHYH
# Summary of the method: (§1)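 Binding signal is each hexamer's read frequency for a factor divided by its frequency in the tag-only sample. The factors were GST-fused human transcription factors from yeast, captured on glutathione beads, DNA-barcoded and pooled with that sample. Pools were incubated with 200 nmole of a random double-stranded 16-mer DNA library in Tris/NaCl/DTT/glycerol buffer at room temperature for 30 min, then washed, crosslinked with 0.1% formaldehyde, proximity-ligated with BsaI/T4 ligase (1 h, 37 °C), PCR-amplified and sequenced on an Illumina NextSeq500.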
# [2] = target: ETV5 (Homo sapiens, UniProt P41161 1-510); conditions: protein: recombinant; tags: N-terminal GST; dsDNA, one strand shown
# Summary of the method: as §1
# [3] = target: HSF1 (Homo sapiens, UniProt Q00613 1-529); conditions: protein: recombinant; tags: N-terminal GST; chain copies: 3; dsDNA, one strand shown
# Summary of the method: as §1
# [4] = target: T2, SPIC (Homo sapiens, UniProt Q8N5J4 1-248); conditions: protein: recombinant; tags: N-terminal GST; dsDNA, one strand shown
# T2 sequence: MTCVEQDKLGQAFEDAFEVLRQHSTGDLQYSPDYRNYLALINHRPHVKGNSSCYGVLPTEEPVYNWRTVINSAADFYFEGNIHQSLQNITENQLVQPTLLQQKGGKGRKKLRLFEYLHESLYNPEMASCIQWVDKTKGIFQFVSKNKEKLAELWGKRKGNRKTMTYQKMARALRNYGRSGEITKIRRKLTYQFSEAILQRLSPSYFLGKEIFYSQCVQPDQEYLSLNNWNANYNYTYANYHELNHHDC
# Summary of the method: as §1
# [5] = target: ELF4 (Homo sapiens, UniProt Q99607 1-663); conditions: protein: recombinant; tags: N-terminal GST; dsDNA, one strand shown
# Summary of the method: as §1
# [6] = target: T3, ELK4 (Homo sapiens, UniProt P28324-2 1-405); conditions: protein: recombinant; tags: N-terminal GST; dsDNA, one strand shown
# T3 sequence: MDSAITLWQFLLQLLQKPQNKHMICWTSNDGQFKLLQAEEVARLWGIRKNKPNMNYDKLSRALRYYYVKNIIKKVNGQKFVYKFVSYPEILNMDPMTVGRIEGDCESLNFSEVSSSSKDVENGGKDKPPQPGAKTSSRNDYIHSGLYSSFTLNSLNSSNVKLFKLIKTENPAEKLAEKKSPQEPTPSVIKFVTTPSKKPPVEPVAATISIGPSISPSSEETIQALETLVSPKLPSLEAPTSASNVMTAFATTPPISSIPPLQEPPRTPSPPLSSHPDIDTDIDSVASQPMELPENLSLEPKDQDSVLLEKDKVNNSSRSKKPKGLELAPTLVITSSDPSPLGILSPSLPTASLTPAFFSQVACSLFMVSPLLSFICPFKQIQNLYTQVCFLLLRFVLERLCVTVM
# Summary of the method: as §1
# [7] = target: T4, ETV2 (Homo sapiens, UniProt O00321 1-342); conditions: protein: recombinant; tags: N-terminal GST; dsDNA, one strand shown
# T4 sequence: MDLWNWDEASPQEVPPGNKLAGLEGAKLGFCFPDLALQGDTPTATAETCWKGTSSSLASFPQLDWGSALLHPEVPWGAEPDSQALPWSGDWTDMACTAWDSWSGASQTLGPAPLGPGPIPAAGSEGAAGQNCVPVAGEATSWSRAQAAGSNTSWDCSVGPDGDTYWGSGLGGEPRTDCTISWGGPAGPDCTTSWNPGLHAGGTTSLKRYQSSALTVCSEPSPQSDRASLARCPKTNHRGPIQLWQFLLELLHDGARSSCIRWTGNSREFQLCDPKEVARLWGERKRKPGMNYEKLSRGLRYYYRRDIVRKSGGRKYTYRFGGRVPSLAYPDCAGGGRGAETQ
# Summary of the method: as §1
# [8] = target: T5, ELF3 (Homo sapiens, UniProt P78545 1-371); conditions: protein: recombinant; tags: N-terminal GST; dsDNA, one strand shown
# T5 sequence: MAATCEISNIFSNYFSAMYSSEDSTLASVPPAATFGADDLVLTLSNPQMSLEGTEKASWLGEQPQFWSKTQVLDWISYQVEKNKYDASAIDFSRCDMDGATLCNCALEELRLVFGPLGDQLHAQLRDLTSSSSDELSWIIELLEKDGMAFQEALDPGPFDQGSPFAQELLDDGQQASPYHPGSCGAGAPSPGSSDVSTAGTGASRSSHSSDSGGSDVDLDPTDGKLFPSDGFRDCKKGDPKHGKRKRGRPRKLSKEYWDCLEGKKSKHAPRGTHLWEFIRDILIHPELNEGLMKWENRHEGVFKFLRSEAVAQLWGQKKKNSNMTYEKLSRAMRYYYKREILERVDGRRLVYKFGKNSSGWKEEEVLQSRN
# Summary of the method: as §1
# [9] = target: CRX (Homo sapiens, UniProt O43186 1-299); conditions: protein: recombinant; tags: N-terminal GST; dsDNA, one strand shown
# Summary of the method: as §1
# [10] = target: ETV1 (Homo sapiens, UniProt P50549 1-477); conditions: protein: recombinant; tags: N-terminal GST; dsDNA, one strand shown
# Summary of the method: as §1
# [11] = target: T6, ERF (Homo sapiens, UniProt P50548 1-548); conditions: protein: recombinant; tags: N-terminal GST; dsDNA, one strand shown
# T6 sequence: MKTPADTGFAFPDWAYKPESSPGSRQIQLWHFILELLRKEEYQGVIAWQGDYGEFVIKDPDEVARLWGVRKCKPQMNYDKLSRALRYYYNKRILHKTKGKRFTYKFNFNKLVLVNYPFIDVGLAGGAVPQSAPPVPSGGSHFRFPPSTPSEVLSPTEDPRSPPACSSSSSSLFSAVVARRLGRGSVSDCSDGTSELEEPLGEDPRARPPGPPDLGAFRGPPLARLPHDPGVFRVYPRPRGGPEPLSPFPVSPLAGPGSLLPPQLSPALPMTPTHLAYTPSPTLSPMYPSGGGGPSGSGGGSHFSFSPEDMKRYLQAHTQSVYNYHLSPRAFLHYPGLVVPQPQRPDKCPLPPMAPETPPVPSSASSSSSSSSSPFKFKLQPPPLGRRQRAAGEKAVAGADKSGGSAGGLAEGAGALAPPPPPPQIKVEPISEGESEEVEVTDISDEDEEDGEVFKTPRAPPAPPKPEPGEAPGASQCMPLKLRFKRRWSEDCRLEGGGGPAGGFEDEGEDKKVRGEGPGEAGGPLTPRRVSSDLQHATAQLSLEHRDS
# Summary of the method: as §1
# [12] = target: T7, ETV3L (Homo sapiens, UniProt Q6ZN32 1-361); conditions: protein: recombinant; tags: N-terminal GST; dsDNA, one strand shown
# T7 sequence: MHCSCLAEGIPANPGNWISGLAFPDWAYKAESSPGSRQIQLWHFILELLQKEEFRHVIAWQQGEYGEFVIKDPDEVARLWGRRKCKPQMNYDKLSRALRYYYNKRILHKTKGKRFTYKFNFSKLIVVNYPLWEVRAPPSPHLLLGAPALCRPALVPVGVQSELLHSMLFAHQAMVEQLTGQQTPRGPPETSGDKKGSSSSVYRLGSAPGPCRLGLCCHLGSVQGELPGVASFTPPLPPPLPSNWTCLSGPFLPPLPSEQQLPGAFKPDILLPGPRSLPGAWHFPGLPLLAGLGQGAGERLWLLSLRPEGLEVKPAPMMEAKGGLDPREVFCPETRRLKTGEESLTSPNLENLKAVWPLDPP
# Summary of the method: as §1
# [13] = target: T8, ETS2 (Homo sapiens, UniProt P15036 1-469); conditions: protein: recombinant; tags: N-terminal GST; dsDNA, one strand shown
# T8 sequence: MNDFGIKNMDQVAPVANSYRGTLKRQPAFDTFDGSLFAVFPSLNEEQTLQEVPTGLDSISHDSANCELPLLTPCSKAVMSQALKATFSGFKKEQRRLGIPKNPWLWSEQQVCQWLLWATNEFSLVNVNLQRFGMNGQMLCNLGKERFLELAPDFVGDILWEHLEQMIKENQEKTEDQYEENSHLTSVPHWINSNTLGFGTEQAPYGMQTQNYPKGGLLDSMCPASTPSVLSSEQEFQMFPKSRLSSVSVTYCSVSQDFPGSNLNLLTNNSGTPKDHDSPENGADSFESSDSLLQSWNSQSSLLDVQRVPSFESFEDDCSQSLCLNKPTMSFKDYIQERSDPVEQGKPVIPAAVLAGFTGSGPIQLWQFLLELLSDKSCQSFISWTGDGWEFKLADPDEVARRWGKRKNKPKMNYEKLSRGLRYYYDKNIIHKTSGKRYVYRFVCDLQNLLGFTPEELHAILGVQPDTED
# Summary of the method: as §1
# [14] = target: T9, SPDEF (Homo sapiens, UniProt O95238 1-335); conditions: protein: recombinant; tags: N-terminal GST; dsDNA, one strand shown
# T9 sequence: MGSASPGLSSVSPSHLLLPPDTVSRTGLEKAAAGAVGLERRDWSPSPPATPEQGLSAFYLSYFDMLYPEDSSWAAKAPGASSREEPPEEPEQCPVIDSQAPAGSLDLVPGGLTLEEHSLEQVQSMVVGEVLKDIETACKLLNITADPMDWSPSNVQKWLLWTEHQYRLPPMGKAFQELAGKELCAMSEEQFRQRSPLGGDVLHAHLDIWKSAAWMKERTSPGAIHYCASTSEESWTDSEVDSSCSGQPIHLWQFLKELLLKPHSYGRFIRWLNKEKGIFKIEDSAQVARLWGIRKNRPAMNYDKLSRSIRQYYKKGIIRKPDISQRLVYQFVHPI
# Summary of the method: as §1
# [15] = target: T10, ETV7 (Homo sapiens, UniProt Q9Y603 1-341); conditions: protein: recombinant; tags: N-terminal GST; dsDNA, one strand shown
# T10 sequence: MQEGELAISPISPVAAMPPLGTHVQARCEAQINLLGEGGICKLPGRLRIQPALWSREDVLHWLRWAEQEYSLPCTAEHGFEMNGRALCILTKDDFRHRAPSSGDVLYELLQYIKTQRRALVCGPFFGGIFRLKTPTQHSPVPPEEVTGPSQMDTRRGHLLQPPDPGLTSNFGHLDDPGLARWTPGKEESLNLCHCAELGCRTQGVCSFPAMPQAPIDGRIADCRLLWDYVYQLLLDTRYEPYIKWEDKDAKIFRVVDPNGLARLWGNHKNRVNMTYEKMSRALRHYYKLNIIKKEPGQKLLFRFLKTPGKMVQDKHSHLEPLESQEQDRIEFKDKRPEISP
# Summary of the method: as §1
# [16] = target: T11, ELF5 (Homo sapiens, UniProt Q9UKW6-2 1-255); conditions: protein: recombinant; tags: N-terminal GST; dsDNA, one strand shown
# T11 sequence: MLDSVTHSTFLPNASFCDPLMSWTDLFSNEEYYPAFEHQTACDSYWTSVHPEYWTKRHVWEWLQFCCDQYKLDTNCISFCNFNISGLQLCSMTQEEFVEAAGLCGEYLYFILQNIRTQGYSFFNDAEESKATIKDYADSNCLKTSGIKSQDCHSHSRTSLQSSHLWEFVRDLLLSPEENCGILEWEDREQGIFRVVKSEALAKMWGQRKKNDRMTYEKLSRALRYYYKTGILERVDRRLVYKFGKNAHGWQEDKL
# Summary of the method: as §1
# [17] = target: T12, ETV3 (Homo sapiens, UniProt P41162-2 1-143); conditions: protein: recombinant; tags: N-terminal GST; dsDNA, one strand shown
# T12 sequence: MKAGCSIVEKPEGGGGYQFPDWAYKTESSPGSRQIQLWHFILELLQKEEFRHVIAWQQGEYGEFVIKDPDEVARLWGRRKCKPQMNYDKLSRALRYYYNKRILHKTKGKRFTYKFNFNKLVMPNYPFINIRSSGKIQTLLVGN
# Summary of the method: as §1
# [18] = target: ETV6 (Homo sapiens, UniProt P41212 1-452); conditions: protein: recombinant; tags: N-terminal GST; dsDNA, one strand shown
# Summary of the method: as §1
# HSF1, sequence (Q00613 whole entry): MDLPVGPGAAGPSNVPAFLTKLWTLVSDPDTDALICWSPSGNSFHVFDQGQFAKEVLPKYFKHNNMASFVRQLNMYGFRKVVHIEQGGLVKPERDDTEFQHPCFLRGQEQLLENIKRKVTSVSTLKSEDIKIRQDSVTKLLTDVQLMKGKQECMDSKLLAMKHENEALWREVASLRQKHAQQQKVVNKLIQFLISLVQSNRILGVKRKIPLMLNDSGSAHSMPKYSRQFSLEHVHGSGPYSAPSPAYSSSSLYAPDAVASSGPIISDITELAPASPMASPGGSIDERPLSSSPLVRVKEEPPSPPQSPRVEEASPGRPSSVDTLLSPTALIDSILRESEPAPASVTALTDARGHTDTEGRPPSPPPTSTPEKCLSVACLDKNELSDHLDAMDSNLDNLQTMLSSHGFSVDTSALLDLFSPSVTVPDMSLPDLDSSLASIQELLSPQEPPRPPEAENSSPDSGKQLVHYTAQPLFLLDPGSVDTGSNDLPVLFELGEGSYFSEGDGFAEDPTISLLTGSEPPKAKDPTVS
# CRX, sequence (O43186 whole entry): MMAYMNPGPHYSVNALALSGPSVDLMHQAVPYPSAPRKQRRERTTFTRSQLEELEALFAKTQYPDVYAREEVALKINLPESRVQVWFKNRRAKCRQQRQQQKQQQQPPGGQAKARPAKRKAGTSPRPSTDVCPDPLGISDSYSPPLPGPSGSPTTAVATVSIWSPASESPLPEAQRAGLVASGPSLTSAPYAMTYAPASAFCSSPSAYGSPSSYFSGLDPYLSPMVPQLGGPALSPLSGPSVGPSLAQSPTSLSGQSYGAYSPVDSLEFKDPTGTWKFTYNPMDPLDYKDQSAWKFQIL
# ETV6, sequence (P41212 whole entry): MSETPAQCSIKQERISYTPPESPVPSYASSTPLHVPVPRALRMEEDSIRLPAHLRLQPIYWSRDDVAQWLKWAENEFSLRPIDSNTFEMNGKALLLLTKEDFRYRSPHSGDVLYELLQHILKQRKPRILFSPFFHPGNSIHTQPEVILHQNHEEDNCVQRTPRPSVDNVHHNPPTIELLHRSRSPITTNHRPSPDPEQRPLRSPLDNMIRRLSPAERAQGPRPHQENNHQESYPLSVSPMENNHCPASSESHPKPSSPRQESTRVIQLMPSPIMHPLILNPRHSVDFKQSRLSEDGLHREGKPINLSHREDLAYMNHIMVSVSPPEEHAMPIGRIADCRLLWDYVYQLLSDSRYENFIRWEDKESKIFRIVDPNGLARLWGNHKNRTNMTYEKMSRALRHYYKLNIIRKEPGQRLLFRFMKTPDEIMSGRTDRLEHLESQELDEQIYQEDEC
# ETV5, sequence (P41161 whole entry): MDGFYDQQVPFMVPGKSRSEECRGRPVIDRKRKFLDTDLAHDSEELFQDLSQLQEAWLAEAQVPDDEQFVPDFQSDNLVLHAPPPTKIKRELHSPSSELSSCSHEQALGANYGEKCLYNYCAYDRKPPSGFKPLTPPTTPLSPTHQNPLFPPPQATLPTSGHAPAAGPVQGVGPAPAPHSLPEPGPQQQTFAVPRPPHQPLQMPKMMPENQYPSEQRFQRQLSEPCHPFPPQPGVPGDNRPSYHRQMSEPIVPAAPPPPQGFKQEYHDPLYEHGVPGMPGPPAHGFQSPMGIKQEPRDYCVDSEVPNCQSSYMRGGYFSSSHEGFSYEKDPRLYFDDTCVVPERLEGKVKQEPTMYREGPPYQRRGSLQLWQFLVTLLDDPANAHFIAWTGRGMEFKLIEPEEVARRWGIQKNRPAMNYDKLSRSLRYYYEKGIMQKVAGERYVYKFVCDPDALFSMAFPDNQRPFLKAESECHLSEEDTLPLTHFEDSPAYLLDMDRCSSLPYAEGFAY
# ELF4, sequence (Q99607 whole entry): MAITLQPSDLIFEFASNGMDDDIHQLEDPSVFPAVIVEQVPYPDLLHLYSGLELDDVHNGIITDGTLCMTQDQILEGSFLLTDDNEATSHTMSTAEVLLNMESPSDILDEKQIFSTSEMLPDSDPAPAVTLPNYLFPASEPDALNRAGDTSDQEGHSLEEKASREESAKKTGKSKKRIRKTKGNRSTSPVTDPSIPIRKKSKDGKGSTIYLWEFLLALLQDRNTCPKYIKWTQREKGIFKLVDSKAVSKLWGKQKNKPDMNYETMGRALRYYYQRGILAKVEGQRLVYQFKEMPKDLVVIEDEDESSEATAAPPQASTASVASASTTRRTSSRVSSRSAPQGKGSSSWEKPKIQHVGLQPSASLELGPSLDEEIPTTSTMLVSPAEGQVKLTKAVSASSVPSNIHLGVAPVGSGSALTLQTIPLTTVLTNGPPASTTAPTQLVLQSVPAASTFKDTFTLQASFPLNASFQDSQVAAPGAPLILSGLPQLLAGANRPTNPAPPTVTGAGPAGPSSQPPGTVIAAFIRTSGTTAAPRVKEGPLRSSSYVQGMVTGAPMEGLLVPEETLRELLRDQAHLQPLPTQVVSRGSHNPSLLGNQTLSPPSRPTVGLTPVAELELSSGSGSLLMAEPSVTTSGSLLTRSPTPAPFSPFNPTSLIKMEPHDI
# ETV1, sequence (P50549 whole entry): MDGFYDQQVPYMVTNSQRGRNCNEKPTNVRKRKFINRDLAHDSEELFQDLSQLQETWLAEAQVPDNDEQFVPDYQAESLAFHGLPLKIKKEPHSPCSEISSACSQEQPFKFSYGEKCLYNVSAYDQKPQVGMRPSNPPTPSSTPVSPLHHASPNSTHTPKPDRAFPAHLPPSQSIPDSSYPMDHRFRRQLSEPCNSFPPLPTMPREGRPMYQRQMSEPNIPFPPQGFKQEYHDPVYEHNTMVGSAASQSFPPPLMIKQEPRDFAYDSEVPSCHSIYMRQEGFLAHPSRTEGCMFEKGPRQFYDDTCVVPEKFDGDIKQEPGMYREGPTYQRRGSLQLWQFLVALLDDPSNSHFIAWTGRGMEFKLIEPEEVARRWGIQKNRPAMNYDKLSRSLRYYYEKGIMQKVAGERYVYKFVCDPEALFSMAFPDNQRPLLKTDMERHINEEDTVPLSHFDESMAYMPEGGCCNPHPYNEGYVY
sequence,measurement,setting,value
GATGGC,binding signal,[1],"1.33 fold enrichment (6-mer frequency, TF over GST control)"
same,binding signal,[2],"1.26 fold enrichment (6-mer frequency, TF over GST control)"
same,binding signal,[3],"1.1 fold enrichment (6-mer frequency, TF over GST control)"
same,binding signal,[4],"1.45 fold enrichment (6-mer frequency, TF over GST control)"
same,binding signal,[5],"1.4 fold enrichment (6-mer frequency, TF over GST control)"
same,binding signal,[6],"1.3 fold enrichment (6-mer frequency, TF over GST control)"
same,binding signal,[7],"1.21 fold enrichment (6-mer frequency, TF over GST control)"
same,binding signal,[8],"1.47 fold enrichment (6-mer frequency, TF over GST control)"
same,binding signal,[9],"1.11 fold enrichment (6-mer frequency, TF over GST control)"
same,binding signal,[10],"1.31 fold enrichment (6-mer frequency, TF over GST control)"
same,binding signal,[11],"1.4 fold enrichment (6-mer frequency, TF over GST control)"
same,binding signal,[12],"1.3 fold enrichment (6-mer frequency, TF over GST control)"
same,binding signal,[13],"1.27 fold enrichment (6-mer frequency, TF over GST control)"
same,binding signal,[14],"1.29 fold enrichment (6-mer frequency, TF over GST control)"
same,binding signal,[15],"1.26 fold enrichment (6-mer frequency, TF over GST control)"
same,binding signal,[16],"1.3 fold enrichment (6-mer frequency, TF over GST control)"
same,binding signal,[17],"1.3 fold enrichment (6-mer frequency, TF over GST control)"
same,binding signal,[18],"1.31 fold enrichment (6-mer frequency, TF over GST control)"
